About 83,000 compounds went through this panel and 20% of them were active in at least one assay; those are over-represented in the sample as a whole.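 Results are percent growth after 48 hours of single-concentration exposure. 100 means growth as in untreated cells, lower positive values show inhibition; negative values down to -100 show cell death.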 Activity calls are given as the source filed them. Rule for the calls: active = growth percent below 10; inactive = the rest.
Assays:
Experiment in all cases: NCI-60 one-dose screen, 48 h (100 = growth as untreated, 0 = no growth, -100 = all killed)
[1] = tested on: SR leukemia; conditions: 10 µM unless noted
[2] = tested on: RPMI-8226 leukemia; conditions: 10 µM unless noted
[3] = tested on: OVCAR-8 ovarian; conditions: 10 µM unless noted
[4] = tested on: OVCAR-5 ovarian; conditions: 10 µM unless noted
[5] = tested on: OVCAR-4 ovarian; conditions: 10 µM unless noted
[6] = tested on: SK-OV-3 ovarian; conditions: 10 µM unless noted
[7] = tested on: IGROV1 ovarian; conditions: 10 µM unless noted
[8] = tested on: OVCAR-3 ovarian; conditions: 10 µM unless noted
[9] = tested on: HS 578T breast; conditions: 10 µM
[10] = tested on: NCI/ADR-RES ovarian; conditions: 10 µM unless noted
[11] = tested on: T-47D breast; conditions: 10 µM unless noted
[12] = tested on: BT-549 breast; conditions: 10 µM unless noted
[13] = tested on: MDA-MB-435 melanoma; conditions: 10 µM unless noted
[14] = tested on: SW-620 colon; conditions: 10 µM unless noted
[15] = tested on: MCF7 breast; conditions: 10 µM unless noted
[16] = tested on: HCT-116 colon; conditions: 10 µM unless noted
[17] = tested on: HCC-2998 colon; conditions: 10 µM
[18] = tested on: KM12 colon; conditions: 10 µM unless noted

Measured: growth

CC(=O)O[C@]1(C)C[C@H](O)[C@]2(O)C=CO[C@H](O[C@@H]3O[C@H](CO)[C@@H](O)[C@H](O)[C@H]3O)[C@@H]21
inactive: [1] 92.3% | [2] 104% | [3] 110% | [4] 103% | [5] 99.8% | [6] 102% | [7] 100% | [8] 108% | [9] 112% | [10] 107% | [11] 92% | [12] 94.6% | [13] 102% | [14] 113% | [15] 94.4% | [16] 98.1% | [17] 116% | [18] 95.1%

C=CCCCC(=O)CCC(=O)OCC1O[C@@H](O[C@@H]2C(O)[C@@H](OC(C)=O)C(C)O[C@H]2O[C@H](CC=C)CCCCC)C(O)[C@@H](OC(=O)/C(C)=C/C)[C@@H]1OC(=O)/C=C/c1ccccc1 (stereo partly drawn)
inactive: [3] 42.1% | [4] 53.5% | [5] 42.4% | [6] 40.6% | [7] 35.1% | [8] 26% | [9] 35.9% | [10] 49.2% | [12] 16.7% | [14] 30.6% | [15] 17.6% | [16] 13.7% | [17] 44.1% | [18] 22.3%
active: [1] -12.4% | [2] -1.27% | [11] -5.16% | [13] 9.15%

CNC(=O)c1cc(Oc2ccc3nc(NC(=O)Nc4ccc(Cl)c(C(F)(F)F)c4)sc3c2)ccn1
inactive: [1] 22.6% | [2] 61.4% | [4] 30.8% | [6] 12.7% | [7] 56.8% | [10] 11.4% | [12] 17.4% | [13] 12.9% | [14] 21.5% | [15] 20.8% | [17] 46.6% | [18] 29.8%
active: [3] -11.1% | [5] -34% | [8] -61.1% | [9] -16.1% | [11] -2.44% | [16] -22%

COc1cc(C(=O)NNC(=O)c2ccc(NC(=O)CCl)cc2)cc(OC)c1OC
inactive: [1] 45.8% | [2] 97.8% | [3] 82.2% | [4] 170% | [5] 88.4% | [6] 99.1% | [7] 75.1% | [8] 62.4% | [9] 90.5% | [10] 102% | [11] 64.3% | [12] 66.8% | [13] 92.5% | [14] 65.5% | [15] 61.8% | [16] 44.5% | [17] 88.7%

O=C1CC(c2ccc3c(c2)OCO3)c2ncn(-c3ccc(Cl)cc3)c2N1 (stereo not drawn)
inactive: [1] 24.4% | [2] 38.7% | [3] 29.7% | [4] 71.2% | [5] 59.3% | [6] 37.4% | [7] 60.5% | [9] 47.5% | [10] 14% | [11] 41.3% | [12] 57.5% | [14] 24.3% | [15] 45.5% | [16] 11.4% | [17] 68.1%
active: [8] 7.91% | [13] -42.8%

Cc1cc(O)c2c(c1)C1OC(=O)CCCCCN1C1=C2C(=O)c2cccc(OC3CC(O)C(O)C(C)O3)c2C1=O (stereo not drawn)
inactive: [1] 54.2% | [2] 73.3% | [3] 52.9% | [4] 130% | [5] 90.2% | [6] 89.8% | [7] 96.4% | [9] 71.5% | [10] 91% | [11] 85.6% | [12] 83.6% | [13] 13.1% | [14] 99.9% | [15] 17.7% | [16] 24.5% | [17] 73% | [18] 83.4%
active: [8] 7.5%

COc1ccc2c(CCCCC(c3ccccc3)c3ccccc3)c3[n+](cc2c1OC)CCc1cc2c(cc1-3)OCO2
active: [1] -35.8% | [2] -33% | [3] -54.8% | [4] -13.4% | [5] -80.2% | [6] -9.34% | [7] -52.1% | [8] -89.6% | [9] -20.1% | [11] -49.3% | [12] -74.2% | [13] -91.8% | [14] -76.9% | [15] -40.6% | [16] -52.8% | [17] -95.7%
inactive: [10] 68.5%

CN1CCN(c2nc(NCCNc3ccnc4cc(Cl)ccc34)c3ccccc3n2)CC1
active: [1] -23.4% | [2] 3.82% | [5] -0.851% | [11] 0.35% | [13] -11.4% | [16] 6.36% | [17] 9.65%
inactive: [3] 12.4% | [4] 59.9% | [6] 44.6% | [7] 30.2% | [8] 17.4% | [9] 28.2% | [10] 85.5% | [12] 28.3% | [14] 26.5% | [15] 36% | [18] 29.2%

CN1CCN(CC(=O)Nc2ccc(-c3nc4ccccc4s3)cc2)CC1
inactive: [2] 88.1% | [3] 91.3% | [4] 72.9% | [5] 87.3% | [6] 94.2% | [7] 80.6% | [8] 99.2% | [9] 93.7% | [10] 85.6% | [11] 54.1% | [12] 80.7% | [13] 25.4% | [14] 102% | [15] 36.8% | [16] 70.9% | [17] 77.3%
active: [1] 6.26%

Reference: PubChem BioAssay (NCI)
